The values that follow come from PubChem BioAssay (NCATS).

Test [1] can be described thus: Cytotoxicity counterscreen for inhibitors of SARS-CoV-2 cell entry (AID 1645845). Further: nearly all actives have a fitted effect of over 50% in size. The settings on record: outcome: dose series up to 57.1 µM unless noted. A digest of the protocol:
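ATP-content luminescence (ATPLite 1step, 15 min RT) read after 48 h compound exposure of Expi293F cells stably expressing human ACE2; normalized to cells-only wells and media-only wells.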

A short description of test [2]: Primary qHTS to identify inhibitors of SARS-CoV-2 cell entry (AID 1645846). Further: nearly all actives have a fitted effect of over 45% in size. To be noted: SARS-CoV-2 pseudovirus cell entry assay, luminescence; activity change, negative = inhibition: at 57.1 µM (top of the series) unless noted. An outline of the steps: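 Luminescence readout (Bright-Glo luciferase) 48 h after pseudoparticle addition. HEK293-ACE2 cells, 1500/well; compound pre-incubation 1 h; Normalized to spike PP and bald PP.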

Results filed as inconclusive are left out. Calls of active or inactive are those of the source. The call rests on the fitted dose curve.
Potency means the concentration at half of the fitted maximal effect.

`CCCCOC(=O)NS(=O)(=O)c1sc(CC(C)C)cc1-c1ccc(Cn2ccnc2)cc1`: the Potency result in test [1] and in test [2] was “inactive” each time.

On to `CC(=O)Nc1ccc(C(=O)NC(C)(C)C)cc1`, for which the Potency entry in test [1] and in test [2] was “inactive” each time.

In the case of `C[C@@H]1O[C@@H](O[C@@H]2\C=C/C=C\C=C/C=C\C[C@H](C)OC(=O)/C=C\[C@H]3O[C@@H]3C[C@H](O)C[C@]3(O)C[C@@H](O)[C@@H](C(=O)O)[C@H](C2)O3)[C@H](O)[C@H](N)[C@@H]1O`, in test [1], the Potency entry was “inactive”. In addition, the activity change, negative = inhibition in test [2] was -17.3%.

For `CC1(C)CCC2(CC1)N[C@@H](C(=O)N[C@@H]1CC[C@@H](C(N)=O)OC1)[C@H](c1ccnc(Cl)c1F)[C@]21C(=O)Nc2cc(Cl)ccc21`, the Potency entry in test [1] was “inactive”. Moreover, the activity change, negative = inhibition in test [2] was -20.9% [at 37.9 µM].

For the molecule `O=c1sn(-c2cccc3ccccc23)c(=O)n1Cc1ccccc1`, the Potency entry in test [1] and in test [2] was “inactive” throughout.

For the molecule `N=C(N)c1ccc2nc(-c3cc(CC(=O)N[C@@H](CC(=O)O)C(=O)O)cc(-c4cc(S(N)(=O)=O)ccc4O)c3O)[nH]c2c1`, the Potency result in test [1] and in test [2] was “inactive” each time.

On to `Nc1cccc2c1CN([C@H]1CCC(=O)NC1=O)C2=O`, for which the Potency entry in test [1] was “inactive”. Also, in test [2], the activity change, negative = inhibition was -16.6%.

Take `CC(C)(O)[C@H]1CC[C@@](C)([C@H]2[C@@H](O)C[C@@]3(C)[C@@H]4C[C@H](O[C@@H]5O[C@H](CO)[C@@H](O)[C@H](O)[C@H]5O)[C@H]5C(C)(C)[C@@H](O[C@@H]6OC[C@@H](O)[C@H](O)[C@H]6O)CC[C@@]56C[C@@]46CC[C@]23C)O1`: the Potency entry in test [1] and in test [2] was “inactive” in each case.

For `Cc1c[nH]c2nc(Nc3ccc(N4CCN(C)CC4)c(F)c3)nc(-c3cccc(CC#N)c3)c12`, the Potency in test [1] is 8.91 µM (active); in test [2] it was 2.51 µM (active).

Consider `OCc1ccccc1O[C@@H]1O[C@H](CO)[C@@H](O)[C@H](O)[C@H]1O`, for which, in test [1], the Potency result is “inactive”. The activity change, negative = inhibition in test [2] was -12.3%.

On to `CCOC(=N)c1nc2ccc3ncnc(Nc4cc(F)c(F)cc4Cl)c3c2s1`, for which the Potency entry in test [1] is “inactive”. Moreover, the activity change, negative = inhibition in test [2] is -20.9%.

Turning to `COC(=O)C1=C(C)NC(c2ncc(F)cc2F)=N[C@@H]1c1ccc(F)cc1Cl`, the Potency entry in test [1] was “inactive”. Besides, in test [2], the activity change, negative = inhibition was -19.4%.

For the molecule `C[C@H](CCC(=O)O)[C@H]1CC[C@H]2[C@@H]3[C@@H](O)C[C@@H]4C[C@H](O)CC[C@]4(C)[C@H]3CC[C@]12C`, the Potency entry in test [1] was “inactive”. The activity change, negative = inhibition in test [2] was -16.5%.

On to `CC(C)[C@@H](CS(=O)(=O)C(C)C)N1C(=O)[C@@](C)(CC(=O)O)C[C@H](c2cccc(Cl)c2)[C@H]1c1ccc(Cl)cc1`, for which the Potency result in test [1] was “inactive”. Further, the activity change, negative = inhibition in test [2] is -11.9%.

For the molecule `Cc1cc(-c2nc3cc(F)ccc3s2)ccc1NC(=O)[C@@H](N)CCCCN`, the Potency in test [1] was 22.4 µM (active); in test [2], 28.2 µM (active).

Take `C[C@H](CCC(=O)O)[C@H]1CC[C@H]2[C@@H]3[C@H](O)C[C@@H]4C[C@H](O)CC[C@]4(C)[C@H]3CC[C@]12C`: the Potency entry in test [1] was “inactive”. Besides, the activity change, negative = inhibition in test [2] is -12.9%.

Turning to `Cc1cnc(NC(=O)c2cc(Oc3cnc(C(=O)N(C)C)nc3)c3cc(C)oc3c2)cn1`, the Potency entry in test [1] is “inactive”. Besides, the activity change, negative = inhibition in test [2] is -4.66%.

Take `Cn1c(-c2ccccc2C(F)(F)F)nnc1C12CCC(c3noc(C4CC(F)(F)C4)n3)(CC1)CC2`: the Potency entry in test [1] was “inactive”. Also, the activity change, negative = inhibition in test [2] is -12.8%.

With `COc1ccc(S(=O)(=O)N[C@@H](CNc2nc(C)nc(N3CCC(c4ccc5c(n4)NCCC5)CC3)c2C)C(=O)O)cc1`, in test [1], the Potency entry is “inactive”. The activity change, negative = inhibition in test [2] was -3.98%.

With `C[C@]12CC[C@H](O)CC1=CC[C@@H]1[C@@H]2CC[C@]2(C)C(c3cccnc3)=CC[C@@H]12`, the Potency result in test [1] and in test [2] was “inactive” in each case.

Take `CN(C)C(N)=NC(=N)N`: the outcome in test [1] and in test [2] was “inactive [setting not given]” throughout.

Consider `Cc1cccc(-c2nn3c(c2-c2ccnc4ccc(C(N)=O)cc24)CCC3)n1`, for which, in test [1], the Potency entry is “inactive”. Besides, the activity change, negative = inhibition in test [2] was -4.65%.

As to `O=C(N[C@H]1CCC[C@H](CO)C1)C1CCN(c2nc3cc(Cl)c(-c4ccc(Cl)cc4)cc3o2)CC1`, the Potency result in test [1] is “inactive”. Further, the activity change, negative = inhibition in test [2] was -9.89%.

On to `CC(=O)N[C@H]1[C@H](O[C@@H]2c3ccc(c(Cl)c3)Oc3cc4cc(c3O[C@@H]3O[C@H](CO)[C@@H](O)[C@H](O)[C@H]3NC(=O)CCCCCCCC(C)C)Oc3ccc(cc3Cl)C[C@H]3NC(=O)[C@H](N)c5ccc(O)c(c5)Oc5cc(O)cc(c5)[C@H](NC3=O)C(=O)N[C@H]4C(=O)N[C@H]3C(=O)N[C@@H]2C(=O)N[C@@H](C(=O)O)c2cc(O)cc(O[C@H]4O[C@H](CO)[C@@H](O)[C@H](O)[C@@H]4O)c2-c2cc3ccc2O)O[C@H](CO)[C@@H](O)[C@@H]1O`, for which, in test [1], the Potency entry is “inactive”. Further, the activity change, negative = inhibition in test [2] was -12.4%.

In the case of `C=CC(=O)Nc1ccc2ncnc(Nc3cccc(Br)c3)c2c1`, the Potency is 14.1 µM (active) in test [1] and 7.94 µM (active) in test [2].

For the molecule `CC(C)(C)C(=O)N1N=CC[C@H]1c1ccccc1`, the Potency entry in test [1] was “inactive”. In addition, the activity change, negative = inhibition in test [2] was -3.46%.

Regarding `Nc1nccc(-c2c(-c3ccc(F)cc3)ncn2C2CCCCC2)n1`, the Potency entry in test [1] and in test [2] was “inactive” throughout.

As for `CN1C(=O)[C@@H](NC(=O)c2n[nH]c(Cc3ccccc3)n2)COc2ccccc21`, the Potency result in test [1] and in test [2] was “inactive” throughout.

For the molecule `O=C(O)c1ccc(CN2CCC(CN[C@@H]3C[C@H]3c3ccccc3)CC2)cc1`, the Potency result in test [1] and in test [2] was “inactive” each time.

Turning to `CCc1cc2c(c(OCC(F)(F)F)c(C(=O)NC3CCN(C(=O)CO)CC3)n2C)c(=O)n1CC(=O)c1ccccc1`, in test [1], the Potency result is “inactive”. In addition, in test [2], the activity change, negative = inhibition is -53.6%.
